Only some compounds are listed: those with a hit (about 3.1% of all), similar ones and a draw of the others.
LGR2 inh = Drosophila LGR2 receptor signaling inhibition | HEK293 LGR2, CRE-luciferase, bursicon-stimulated, 4 h | inhibition, % at 9.99 µM | 0.35% of 380,000 active | AID 720647;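 active = drop in luminescence signal, shown as inhibition above about 50% in the replicate tests, limit read from the data, passing the limit was not always enough; inconclusive = probably only some replicates passing the limit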;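 also: agonist challenge used bursicon conditioned medium at about half maximal strength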
PAX8 reporter = PAX8 transcriptional activity inhibition; 1.2% of 360,000 active; inhibition, % at 12.6 µM; RMG-I TPO-luciferase reporter, SteadyGlo, 24 h;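 active = mean replicate inhibition at least 60% with every replicate also reaching 60%; inconclusive = only one of the two criteria is met; inactive = mean below 60% and not all replicates reaching 60%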;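 also: luciferase light reporting Pax8 driven TPO promoter activity; plate controls were median of neutral control wells for no effect and mitoxantrone controls for full effect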
EWS-Fli block = EWS/Fli transcriptional activity inhibition | A673 NR0B1-luciferase reporter, viability-normalised | inhibition, % at 12.6 µM | 0.67% of 350,000 active;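 active = mean inhibition of at least 50% after viability correction, with every replicate also passing that limit; inconclusive = mean reaches 50% but only one of two replicates passes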;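 also: firefly luciferase signal divided by Alamar Blue viability fluorescence both relative to DMSO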
EBV LMP1 NFkB = inhibitors of Epstein-Barr LMP1-induced NF-kappaB reporter; LMP1-induced NF-kappaB luciferase reporter cells, luminescence; 0.69% of 350,000 active; inhibition, % at 12.5 µM; in the data active = inhibition above about 41%; inconclusive = no clear call, values can overlap the other calls;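 also: 0% = neutral control wells and 100% = reference inhibitor control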
TWEAK-Fn14 inh = blocks TWEAK-Fn14 interaction in a reporter cell assay. 2% of 360,000 active. inhibition, % at 10 µM. TWEAK-stimulated Fn14 reporter cells, luciferase luminescence, 8 h; in the data active = inhibition above about 50%
TROY NFkB inh = inhibitors of TROY-dependent NF-kB signaling | 0.98% of 360,000 active | Q293 LMP1-TROYcd NF-kB luciferase reporter, 4 h | inhibition, % at 10 µM;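 active = compounds whose plate-normalised and pattern-corrected inhibition of the luciferase reporter signal at the single screening dose is 50% or more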
Starred values were filed as active, the others as inactive; ? = inconclusive; · = no result given.

SMILES	LGR2 inh	PAX8 reporter	EWS-Fli block	EBV LMP1 NFkB	TWEAK-Fn14 inh	TROY NFkB inh
C[C@@H]1CN([C@H](C)CO)C(=O)CCCn2cc(nn2)CO[C@@H]1CN(C)Cc1ccccc1C(F)(F)F	2.1	-3.6	-4.3	·	·	·
O=C(NC1Cc2ccccc2C1)[C@@H]1[C@@H](CO)[C@@H]2Cn3c(ccc(-c4ccccc4F)c3=O)[C@H]1N2	-0.2	-1.0	-16.2	·	·	·
O=C(Nc1ccc(C(F)(F)F)cc1)Nc1ccc2c(c1)[C@H]1C[C@@H](CC(=O)N3CCc4ccccc4C3)O[C@@H](CO)[C@H]1O2	-8.4	97.3*	-7.2	·	·	·
O=C(Nc1ccccc1Oc1ccccc1)c1cc([N+](=O)[O-])ccc1Cl	15.5	5.2	·	20.5	53.7*	-16.8
CN(CCc1ccccc1)C(=O)c1ccc(NC(=O)Cc2ccc(NC(=O)C3CCN(C(=O)CCc4ccccc4)CC3)cc2)cc1	-15.1	45.9	20.0	4.6	54.7*	32.2
COCC(=O)N1CCC2(CC1)CN(C(=O)NC1CCCC1)[C@@H](CO)c1c2c2ccc(OC)cc2n1C	-4.0	67.9*	11.9	·	·	·
CC1(C)Cc2c(C#N)c(SCCOc3ccccc3)nc(N3CCOCC3)c2CO1	·	·	·	-6.0	52.9*	-2.9
c1ccc2c(c1)ccn1c(Cc3ccsc3)c(C3CCCCC3)nc21	-4.7	12.8	7.0	·	5.3	-11.2
COc1ccc(CCNc2nc(C)nc3c2oc2ccccc23)cc1OC	·	·	·	17.3	46.4	53.3*
C[C@@H]1CCCCO[C@@H](CN(C)S(=O)(=O)c2ccc(Cl)cc2)[C@@H](C)CN([C@H](C)CO)C(=O)c2cc(NC(=O)Nc3ccccc3)ccc2O1	2.3	2.4	-7.0	·	·	·
C[C@H](CO)N1C[C@H](C)[C@@H](CN(C)Cc2ccc3c(c2)OCO3)Oc2ccc(NS(=O)(=O)c3cccs3)cc2CC1=O	-17.3	21.2	-1.5	·	·	·
Cc1ccccc1-n1c(SCc2cc(=O)n3ccccc3n2)nc2[nH]ncc2c1=O	·	·	·	13.1	60.2*	·
COc1ccc(S(=O)(=O)Nc2ccc3c(c2)C(=O)N([C@@H](C)CO)C[C@H](C)[C@@H](CN(C)C(=O)NC2CCCCC2)OCCCC[C@@H](C)O3)cc1	12.8	-0.7	16.1	·	·	·
CCCNC(=O)N[C@@H]1CC[C@@H](CCNS(=O)(=O)c2cccc(F)c2)O[C@H]1CO	6.8	-15.1	-0.6	·	·	·
Cc1ccc(S(=O)(=O)N(C)C[C@@H]2Oc3cc(C#Cc4ccccc4)ccc3S(=O)(=O)N([C@H](C)CO)C[C@@H]2C)cc1	28.4	30.1	11.1	·	·	·
O=C(c1ccc(F)cc1)C(CN1CCOCC1)c1ccccc1 (stereo not drawn)	57.9*	·	57.2*	26.5	74.3*	22.0
CN1C/C(=C\c2ccc(N3CCOCC3)cc2)C(=O)/C(=C/c2ccc(N3CCOCC3)cc2)C1	6.2	·	·	-154.0	22.9	14.5
CCN1CCN(Cc2ccc(NC(=O)c3ccc(C)c(/C=C/c4cnc(Nc5cc(N6CCNCC6)nc(C)n5)cn4)c3)cc2C(F)(F)F)CC1	·	·	·	69.2*	-64.1	-17.2
CCCC(=O)Nc1ccc2c(c1)C(=O)N(C)[C@@H]1CC[C@H](CC(=O)NCc3ccccc3F)O[C@H]1CO2	5.0	-5.3	2.9	·	·	·
COc1cc(C(=O)c2cc3c(cc2C)OCO3)cc(OC)c1OC	-14.7	83.7*	58.4*	·	4.9	-8.8
O=C(Oc1c(-c2ccccc2)c(=O)n2c3c(cccc13)CC2)c1ccc(Cl)cc1	-0.5	-6.8	6.5	-2.5	8.7	53.0*
COc1ccccc1/C=C1/SC(=S)N(CCC(=O)Nc2cccnc2)C1=O	-6.0	12.4	3.3	-4.1	28.1	44.9
CCCCCCN(C(=O)CCCCCN1C(=O)NC(c2ccc([N+](=O)[O-])cc2)C(C(=O)OCc2ccccc2)=C1C)C(C(=O)NCCCC)c1ccc(OCC(=O)OC)c(C(=O)OC)c1 (stereo not drawn)	4.2	55.4	?	·	·	·
COc1ccccc1C=NN=Cc1ccccc1O	-66.8	-74.9	-25.1	83.3*	-17.2	-67.2
O=S(=O)(Nc1nc2ccccc2nc1Cl)c1ccccc1C(F)(F)F	15.8	-12.8	0.6	9.4	50.1*	4.7
CN(C)c1ccc(-c2noc(-c3ccccc3O)n2)cc1	·	-204.4	·	2.6	75.8*	26.9
CCCOc1cccc(-c2cc(C(=O)N/N=C/c3ccccn3)c3ccccc3n2)c1	-7.5	24.8	·	14.5	93.6*	41.4
C[C@@H]1CN([C@H](C)CO)C(=O)c2cc(NC(=O)Nc3cccc4ccccc34)ccc2O[C@@H](C)CCCCO[C@@H]1CN(C)CC1CCCCC1	-3.9	-2.9	76.5*	·	·	·
Cc1nc2ccccc2c2oc(C(=O)N3CC(C)CC(C)C3)cc12 (stereo not drawn)	-11.9	17.9	3.5	-0.7	-7.7	-9.6
Cc1noc(C)c1NC(=O)Nc1ccc2c(c1)C(=O)N([C@@H](C)CO)C[C@H](C)[C@H](CN(C)S(=O)(=O)c1cn(C)cn1)O2	-3.5	·	2.5	·	·	·
